The source of these data is PubChem BioAssay (NCATS).

Assay [1] in a line: qHTS assay for small molecule antagonists of peroxisome proliferator-activated receptor delta signaling (AID 588535; active means well fitted inhibition curve with a large enough effect in the signal ratio, with a control signal flat, not every such curve was filed as active; the % refers to the signal ratio;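 on max response: cells co-treated with a PPAR-delta agonist as stimulator during compound exposure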). The note with it: HEK293T PPARd-UAS-bla, beta-lactamase FRET ratio, 18 h; 460 nm channel. Put shortly:
(§1)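 Reporter: UAS-bla under PPAR-delta response element, HEK293T host. Medium: 2% charcoal/dextran FBS. Dosing: titration, 18 hrs, 37 C. Detection: CCF4, 2 hrs RT, 405 ex/460 and 530 em.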
(In general: qHTS replaces the single test concentration by a dilution series.)

Assay [2] deals with Peroxisome proliferator-activated receptor delta (Homo sapiens) (UniProt Q03181). Described as above. Put shortly:
as §1

For assay [3], the target named is Peroxisome proliferator-activated receptor gamma (Homo sapiens) (UniProt P37231). In words: qHTS assay for small molecule agonists of peroxisome proliferator-activated receptor gamma signaling (AID 588536; active means well fitted curve in the direction sought with a large enough effect in the signal ratio, with a control signal flat, not every such curve was filed as active; the % refers to the signal ratio;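 further: 0% = DMSO basal wells and 100% = rosiglitazone at 2 µM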). Put shortly:
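HEK293 UAS-bla reporter line, 1% charcoal/dextran FBS; titration, 16 h, 37 C; CCF4 loading 2 h RT; fluorescence 460/530 nm. Normalized to rosiglitazone 2 uM = 100%, DMSO = 0%.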

For assay [4] the target is unchanged. In words: qHTS assay for small molecule antagonists of peroxisome proliferator-activated receptor gamma signaling (AID 588537; active means well fitted inhibition curve with a large enough effect in the signal ratio, with a control signal flat, not every such curve was filed as active; the % refers to the signal ratio;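 further: reporter cells co-stimulated with 50 nM rosiglitazone agonist during compound treatment; % of control where 0% means no effect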). Put shortly: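 We seeded GeneBLAzer HEK293 reporter cells at 3000 per well, allowed 6-6.5 h attachment at 37 C, then co-treated with test compound titrations and 50 nM rosiglitazone overnight (16 h). Inhibition was quantified from 460/530 nm emission ratios.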

The target in assay [5] is Vitamin D3 receptor (Homo sapiens) (UniProt P11473). In words: qHTS assay for small molecule antagonists of vitamin D receptor signaling (AID 588541).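 Further: receptor activated by calcitriol during compound treatment; series mostly up to about 77 µM; on the % scale 0 is the no-effect control and ±100 the full control effect.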 Put shortly:
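VDR-UAS-bla HEK293T cells (2000/well, 2% charcoal-stripped FBS) were treated with titrated compounds plus 1-alpha,25-dihydroxyvitamin D3 (50 nM or 3 nM final) for 16 h at 37 C. CCF4 beta-lactamase fluorescence was read; Hill fits gave IC50.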

The target is the same in assay [6]. Put plainly: qHTS assay for small molecule agonists of vitamin D receptor signaling (AID 588543).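 Further: 0% = DMSO basal and 100% = reference agonist control.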 Put shortly:
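Measured: β-lactamase reporter activity (CCF4, 405 nm excitation, 460/530 nm emission) in HEK293T VDR-UAS-bla cells after 16 h compound exposure at 37 °C. Normalization against 50 nM 1α,25-dihydroxyvitamin D3 and DMSO; Hill-fit EC50.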

Assay [7] in a line: qHTS assay for small molecule agonists of retinoid X receptor alpha signaling (AID 588544).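 On activation: 0% = DMSO basal wells and 100% = reference agonist.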 As to conditions: HEK293T RXRa-UAS-bla, beta-lactamase reporter, 18 h; 530 nm emission.
The target of assay [8] is Retinoic acid receptor RXR-alpha (Homo sapiens) (UniProt P19793). The description is as above.
Chain of Retinoic acid receptor RXR-alpha (Homo sapiens) (P19793 whole entry, looked up): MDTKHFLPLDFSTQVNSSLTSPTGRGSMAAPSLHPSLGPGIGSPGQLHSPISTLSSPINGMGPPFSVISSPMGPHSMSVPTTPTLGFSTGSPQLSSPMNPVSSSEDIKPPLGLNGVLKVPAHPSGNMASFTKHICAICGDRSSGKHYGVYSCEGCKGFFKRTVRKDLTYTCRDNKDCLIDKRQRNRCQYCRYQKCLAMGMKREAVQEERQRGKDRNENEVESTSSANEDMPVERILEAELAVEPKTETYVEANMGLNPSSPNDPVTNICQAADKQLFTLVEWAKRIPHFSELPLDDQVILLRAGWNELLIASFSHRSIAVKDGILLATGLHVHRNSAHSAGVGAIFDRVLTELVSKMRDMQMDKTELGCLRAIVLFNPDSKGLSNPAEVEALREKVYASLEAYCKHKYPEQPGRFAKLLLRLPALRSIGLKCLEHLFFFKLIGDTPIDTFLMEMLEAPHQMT
Assay [9] in a line: qHTS assay for small molecule antagonists of retinoid X receptor alpha signaling (AID 588546; active means well fitted inhibition curve with a large enough effect in the signal ratio, with a control signal flat, not every such curve was filed as active; the % refers to the signal ratio;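 further: cells stimulated with 9-cis-retinoic acid as agonist; on the % scale 0 is the no-effect control and ±100 the full control effect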). The note with it: HEK293T RXRa-UAS-bla, beta-lactamase ratio, antagonist mode; measured here: W530 green channel, cytotoxicity proxy. Put shortly:
(§2)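 Beta-lactamase reporter inhibition, read as CCF4 fluorescence ratio (ex 405, em 460/530 nm) after 2 h at RT. HEK293T UAS-bla cells, 2500/well, were stimulated with 9-cis-RA at 500 or 100 nM final alongside test compound for 18 h at 37 C.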

Assay [10] concerns the target Retinoic acid receptor RXR-alpha (Homo sapiens) (UniProt P19793). Described as above. The note with it: HEK293T RXRa-UAS-bla, beta-lactamase ratio, antagonist mode. Put shortly: as §2
In assay [11] the target is Thyroid hormone receptor beta (Homo sapiens) (UniProt P10828). Put plainly: qHTS assay for small molecule antagonists of thyroid hormone receptor beta signaling (AID 588547; active means well fitted inhibition curve with a large enough effect in the signal ratio, with a control signal flat, not every such curve was filed as active; the % refers to the signal ratio;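 further: cells stimulated with 0.4 nM T3 agonist during compound exposure; series mostly up to about 77 µM; on the % scale 0 is the no-effect control and ±100 the full control effect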). The note with it: TR-UAS-bla HEK293, beta-lactamase ratio, antagonist mode, 18 h. Put shortly: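 TR-UAS-bla GripTite HEK293 cells in 2% charcoal/dextran FBS medium were preincubated 4 h at 37 C, given compound (0.59 nM to 92 uM) plus 0.4 nM T3 (final) for 18 h, then CCF4 for 2 h at RT; Hill fit gave IC50.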
Chain of Thyroid hormone receptor beta (Homo sapiens) (P10828 whole entry, looked up): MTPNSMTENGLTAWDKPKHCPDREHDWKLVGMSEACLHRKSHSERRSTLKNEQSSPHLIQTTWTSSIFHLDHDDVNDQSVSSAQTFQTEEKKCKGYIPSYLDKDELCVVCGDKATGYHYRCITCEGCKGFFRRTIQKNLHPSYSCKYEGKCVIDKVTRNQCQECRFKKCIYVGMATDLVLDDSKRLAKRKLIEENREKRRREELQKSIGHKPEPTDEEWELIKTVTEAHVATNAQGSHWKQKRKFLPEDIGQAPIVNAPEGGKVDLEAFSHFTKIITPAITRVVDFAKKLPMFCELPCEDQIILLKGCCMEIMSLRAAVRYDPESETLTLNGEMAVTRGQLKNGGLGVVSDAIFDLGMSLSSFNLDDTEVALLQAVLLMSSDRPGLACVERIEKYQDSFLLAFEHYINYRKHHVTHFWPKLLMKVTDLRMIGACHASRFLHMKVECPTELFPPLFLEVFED

In assay [12] the target is Voltage-gated inwardly rectifying potassium channel KCNH2 (Homo sapiens) (UniProt Q12809). In words: qHTS Assay for Small Molecule Inhibitors of the Human hERG Channel Activity (AID 588834; active means well fitted inhibition curve with a large enough effect;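 further: top concentration of the series differs between compounds; on the % scale 0 is the no-effect control and ±100 the full control effect; lower thallium flux fluorescence means stronger hERG block; nearly all actives have a fitted effect of over 50% in size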). Put shortly: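 Blockade is seen as reduced FluxOR thallium-flux fluorescence in U2OS cells expressing hERG from a BacMam construct, in Opti-MEM with 2% FCS. Concentration-response data fitted to the Hill equation for AC50.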
Chain of Voltage-gated inwardly rectifying potassium channel KCNH2 (Homo sapiens) (Q12809 whole entry, looked up): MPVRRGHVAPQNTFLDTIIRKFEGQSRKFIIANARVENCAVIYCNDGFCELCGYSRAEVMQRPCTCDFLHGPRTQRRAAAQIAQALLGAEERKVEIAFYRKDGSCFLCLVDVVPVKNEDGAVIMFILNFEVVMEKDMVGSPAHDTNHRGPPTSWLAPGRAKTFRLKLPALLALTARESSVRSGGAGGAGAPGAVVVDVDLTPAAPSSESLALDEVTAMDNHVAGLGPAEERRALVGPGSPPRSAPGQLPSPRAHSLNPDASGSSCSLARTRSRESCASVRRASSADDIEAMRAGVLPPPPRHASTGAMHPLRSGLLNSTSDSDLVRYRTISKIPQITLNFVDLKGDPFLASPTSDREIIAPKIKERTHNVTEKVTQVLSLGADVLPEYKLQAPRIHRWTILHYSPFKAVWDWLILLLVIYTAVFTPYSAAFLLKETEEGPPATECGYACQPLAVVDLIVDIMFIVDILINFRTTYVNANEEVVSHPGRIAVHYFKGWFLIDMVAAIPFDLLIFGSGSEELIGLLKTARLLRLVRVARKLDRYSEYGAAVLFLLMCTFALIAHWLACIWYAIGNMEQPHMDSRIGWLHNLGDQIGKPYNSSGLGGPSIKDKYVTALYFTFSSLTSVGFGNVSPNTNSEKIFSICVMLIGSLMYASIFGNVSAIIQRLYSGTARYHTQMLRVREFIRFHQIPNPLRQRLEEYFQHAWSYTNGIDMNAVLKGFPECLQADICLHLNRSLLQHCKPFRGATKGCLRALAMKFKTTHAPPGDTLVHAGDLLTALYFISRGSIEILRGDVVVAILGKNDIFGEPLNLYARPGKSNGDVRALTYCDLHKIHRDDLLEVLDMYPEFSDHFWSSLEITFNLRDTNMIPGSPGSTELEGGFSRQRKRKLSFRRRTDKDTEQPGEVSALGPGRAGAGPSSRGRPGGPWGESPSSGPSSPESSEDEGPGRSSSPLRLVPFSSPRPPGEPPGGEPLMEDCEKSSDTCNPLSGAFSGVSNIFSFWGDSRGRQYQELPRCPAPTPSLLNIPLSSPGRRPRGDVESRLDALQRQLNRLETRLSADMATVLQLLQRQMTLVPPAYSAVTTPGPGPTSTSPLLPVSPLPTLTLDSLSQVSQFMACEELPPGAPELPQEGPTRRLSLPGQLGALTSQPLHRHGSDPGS

Assay [13] is described as follows: qHTS assay for small molecule activators of the p53 signaling pathway (AID 651743; active means well fitted activation curve with a large enough effect in the signal ratio, not every such curve was filed as active; the % refers to the signal ratio; further: series mostly up to about 92 µM; % of control where 0% means no effect). The note with it: HCT-116 p53RE-bla, beta-lactamase FRET ratio, 16 h; stronger effect = higher value. Put shortly: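 Cell-based beta-lactamase reporter (p53 response elements, HCT-116 background). After a 5-hour preincubation, cells received compound for 16 hours at 37 C; substrate development ran 2 hours at room temperature.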

Assay [14] is described as follows: qHTS assay for small molecule activators of the nuclear factor-kappa B (NF-kB) signaling pathway (AID 651749; active means well fitted activation curve with a large enough effect in the signal ratio; the % refers to the signal ratio; further: series mostly up to about 77 µM; % of control where 0% means no effect). The note with it: NF-kB-bla ME-180 cells, beta-lactamase FRET ratio, 16 h; stronger effect = higher value. Put shortly:
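Screening used 2,000 ME-180 reporter cells per well exposed to pinned compound (23 nL) or DMSO; after 16 hr at 37C, beta-lactamase expression under NF-kB control was assessed through FRET.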

The target of assay [15] is Glucocorticoid receptor (Homo sapiens) (UniProt P04150). Put plainly: qHTS assay for small molecule antagonists of glucocorticoid receptor signaling (AID 588533; active means well fitted inhibition curve with a large enough effect in the signal ratio, with a control signal flat, not every such curve was filed as active; the % refers to the signal ratio;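 further: cells stimulated with 2 nM dexamethasone as agonist; on the % scale 0 is the no-effect control and ±100 the full control effect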). Put shortly:
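Antagonist-mode qHTS: compound titrations added to GRE-bla HeLa cells, then dexamethasone 2 nM final; 18 h, 37 C. CCF4 FRET fluorescence normalized to dexamethasone and DMSO; IC50 from Hill fit.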

In assay [16] the target is Thyroid hormone receptor beta (Homo sapiens) (UniProt P10828). Put plainly: qHTS assay for small molecule agonists of thyroid hormone receptor beta signaling (AID 588545).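 Further: 0% = DMSO only and 100% = 10 nM T3.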 Put shortly:
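Efficacy and EC50 values derive from Hill fits of qHTS titration data, normalized to 10 nM T3 and DMSO-only wells. HEK 293 reporter cells were stimulated for 18 hrs at 37 C, with beta-lactamase activity measured by CCF4 fluorescence.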

The nature of assay [17]: qHTS assay for small molecule agonists of the antioxidant response element (ARE) signaling pathway (AID 651741; active means well fitted activation curve with a large enough effect in the signal ratio; the % refers to the signal ratio; further: % of control where 0% means no effect). Put shortly: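 Compounds in DMSO are pinned onto HepG2 ARE-bla cells (2,000/well) that were preincubated 5 h; plates stay 16 h at 37 C, then beta-lactamase activity is detected with LiveBLAzer B/G substrate by fluorescence.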
Assay [18] deals with Glucocorticoid receptor (Homo sapiens) (UniProt P04150). In words: qHTS assay for small molecule agonists of glucocorticoid receptor signaling (AID 588532; active means well fitted curve in the direction sought with a large enough effect in the signal ratio, with a control signal flat; the % refers to the signal ratio;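 further: 100% = dexamethasone at 0.1 µM and 0% = DMSO only wells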). As to conditions: HeLa MMTV-bla, beta-lactamase ratio, agonist, 18 h; stronger effect = higher value; percent of dexamethasone control, DMSO zero. Put shortly:
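MMTV-bla HeLa, beta-lactamase reporter; medium with 1% charcoal/dextran-stripped FBS; cpds up to 92 uM, 18 h, 37 C; CCF4 readout 460/530 nm; Hill fit → EC50, efficacy vs 0.1 uM dexamethasone = 100%.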

Several values for one entry are separate records, joined by “and”; a condition that tells them apart may be missing. Equal values may be shown once. Records with an inconclusive call do not appear. Activity calls are given as the source filed them. Unless noted, the call rests on the fitted dose curve.

Chain of Peroxisome proliferator-activated receptor delta (Homo sapiens) (Q03181 whole entry, looked up): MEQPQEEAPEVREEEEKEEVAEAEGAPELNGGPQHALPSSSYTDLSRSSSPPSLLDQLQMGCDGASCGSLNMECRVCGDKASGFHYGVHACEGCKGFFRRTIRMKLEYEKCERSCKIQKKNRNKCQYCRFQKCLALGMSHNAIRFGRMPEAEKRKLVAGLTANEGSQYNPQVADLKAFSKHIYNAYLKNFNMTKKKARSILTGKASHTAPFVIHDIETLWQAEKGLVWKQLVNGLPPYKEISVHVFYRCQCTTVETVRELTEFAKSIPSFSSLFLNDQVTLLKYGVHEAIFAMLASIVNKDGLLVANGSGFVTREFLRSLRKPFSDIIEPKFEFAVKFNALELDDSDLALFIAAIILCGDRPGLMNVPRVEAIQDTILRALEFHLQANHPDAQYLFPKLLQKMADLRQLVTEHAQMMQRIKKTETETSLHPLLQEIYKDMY
Chain of Vitamin D3 receptor (Homo sapiens) (P11473 whole entry, looked up): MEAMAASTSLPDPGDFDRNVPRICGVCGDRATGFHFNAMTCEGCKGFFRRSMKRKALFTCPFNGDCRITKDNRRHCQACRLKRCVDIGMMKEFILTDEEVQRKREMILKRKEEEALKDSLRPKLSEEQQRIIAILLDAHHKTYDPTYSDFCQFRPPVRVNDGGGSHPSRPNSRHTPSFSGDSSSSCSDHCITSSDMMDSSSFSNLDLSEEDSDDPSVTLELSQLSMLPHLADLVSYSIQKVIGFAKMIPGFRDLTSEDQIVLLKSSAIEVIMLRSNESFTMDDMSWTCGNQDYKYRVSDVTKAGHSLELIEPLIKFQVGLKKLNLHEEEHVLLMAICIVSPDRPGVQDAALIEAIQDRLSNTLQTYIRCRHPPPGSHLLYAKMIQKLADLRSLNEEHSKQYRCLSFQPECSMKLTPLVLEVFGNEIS
Chain of Glucocorticoid receptor (Homo sapiens) (P04150 whole entry, looked up): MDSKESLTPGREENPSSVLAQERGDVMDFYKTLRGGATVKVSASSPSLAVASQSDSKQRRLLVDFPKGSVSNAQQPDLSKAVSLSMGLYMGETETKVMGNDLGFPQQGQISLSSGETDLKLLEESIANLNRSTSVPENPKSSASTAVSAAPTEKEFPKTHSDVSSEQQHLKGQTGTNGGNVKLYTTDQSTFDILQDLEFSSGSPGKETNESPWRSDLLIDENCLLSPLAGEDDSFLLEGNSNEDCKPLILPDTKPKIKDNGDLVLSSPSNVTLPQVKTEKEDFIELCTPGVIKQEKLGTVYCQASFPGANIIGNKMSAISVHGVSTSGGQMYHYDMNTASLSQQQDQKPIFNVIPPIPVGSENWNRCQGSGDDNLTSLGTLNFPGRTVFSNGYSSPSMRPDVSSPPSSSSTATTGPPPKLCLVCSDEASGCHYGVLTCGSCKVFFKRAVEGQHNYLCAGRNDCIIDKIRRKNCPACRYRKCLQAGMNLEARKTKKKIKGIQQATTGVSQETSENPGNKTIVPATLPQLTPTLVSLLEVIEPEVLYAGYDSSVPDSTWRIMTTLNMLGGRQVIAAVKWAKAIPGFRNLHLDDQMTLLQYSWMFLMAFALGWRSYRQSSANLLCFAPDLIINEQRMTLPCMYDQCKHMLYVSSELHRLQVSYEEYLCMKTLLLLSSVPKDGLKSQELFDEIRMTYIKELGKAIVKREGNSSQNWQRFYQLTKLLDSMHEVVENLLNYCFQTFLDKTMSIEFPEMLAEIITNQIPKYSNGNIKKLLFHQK
Chain of Peroxisome proliferator-activated receptor gamma (Homo sapiens) (P37231 whole entry, looked up): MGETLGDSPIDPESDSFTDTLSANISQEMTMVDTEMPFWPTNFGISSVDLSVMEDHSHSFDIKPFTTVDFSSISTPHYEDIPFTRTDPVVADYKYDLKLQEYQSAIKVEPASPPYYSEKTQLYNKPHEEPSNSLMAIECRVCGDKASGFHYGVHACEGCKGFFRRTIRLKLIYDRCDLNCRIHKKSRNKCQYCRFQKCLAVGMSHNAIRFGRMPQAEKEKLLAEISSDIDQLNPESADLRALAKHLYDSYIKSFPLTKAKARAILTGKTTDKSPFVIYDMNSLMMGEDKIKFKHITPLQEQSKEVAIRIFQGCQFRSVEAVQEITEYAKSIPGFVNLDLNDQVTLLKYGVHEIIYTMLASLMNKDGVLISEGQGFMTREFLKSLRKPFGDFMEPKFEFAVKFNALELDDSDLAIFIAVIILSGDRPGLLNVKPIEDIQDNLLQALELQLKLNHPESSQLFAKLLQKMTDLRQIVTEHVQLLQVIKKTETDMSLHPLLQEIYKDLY

As to `COC(=O)c1ccccc1`, the max response was 19.3% in assay [1], 0.622% in assay [7], -5.14% in [9] and 4.4% (inactive) in [10]. The Potency entry in [2] and in assay [12] was “inactive” in each case. For the same compound, the compound was called inactive in assay [3], in [4], in assay [5], in assay [6] and in [8]. For the same compound, the activity change % (negative = inhibition) in assay [11] is -7.56% (inactive). The activation was 7.4% (inactive) in assay [13] and 1.41% (inactive) in [14].

For the compound `NC(=O)c1cccc([N+](=O)[O-])c1`, the outcome in [15], in [3], in assay [4], in assay [8] and in [16] was inactive. The max response in assay [1] was -10.1%; in assay [7] it was 2.13%; in [9] it was -10.9%; in assay [10], -6.67% (inactive). Moreover, the Potency entry in [2] and in [12] was “inactive” each time. The activity change % (negative = inhibition) in [11] is 12.3% (inactive). Moreover, in assay [13], the activation was 8.78% (inactive).

As to `Cc1ccc(Br)cc1`, the outcome in assay [15], in assay [3], in assay [4], in assay [5], in assay [6] and in assay [8] was inactive. The result in assay [16] was inactive. Further, the max response in assay [1] was 4.44%; in assay [7], 5.91%; in assay [9], 1.18%; in assay [10], -0.837% (inactive). In addition, the Potency entry in assay [2], in assay [12] and in assay [17] was “inactive” each time. Moreover, the activity change % (negative = inhibition) in assay [11] is -9.28% (inactive).

`CCN(CC)c1cccc(O)c1`: the activation is -1.18% (inactive) in assay [18], -0.279% (inactive) in assay [13] and 0.251% (inactive) in assay [14]. Moreover, the max response in assay [1] was 12.9%; in assay [7], -9.19%; in assay [9], 6.69%. Also, the Potency result in assay [2] and in assay [12] was “inactive” each time. Also, the result in assay [3], in [8] and in [16] was inactive. Moreover, the activity change % (negative = inhibition) in assay [11] was 4.53% (inactive).

On to `CC(=O)OC(C)=O`, for which the outcome in [15], in [3], in assay [4], in [5], in assay [6] and in assay [8] was inactive. Moreover, in assay [16], the result was inactive. The max response in assay [7] was -0.73%; in assay [9], -8.16%; in [10] it was 5.52% (inactive). Further, the Potency entry in assay [12] and in [17] was “inactive” in each case. The activation in assay [13] is 1.52% (inactive); in [14], -1.18% (inactive).

For `CCCCOCCOCCSC#N`, the call in assay [15], in [3], in [5], in [6] and in [8] was inactive. Further, the max response in [1] was 34.7%; in assay [7] it was 3.38%; in assay [9], -3.14%; in [10], 5.89% (inactive). The Potency result in assay [2] and in assay [17] was “inactive” in each case. Further, the activation was -1.56% (inactive) in [13] and 0.862% (inactive) in [14].

On to `COc1ccc(N)c(OC)c1`, for which the values for the activation in assay [18] and in assay [13] were 4.84% (inactive) and 1.84% (inactive), respectively. Further, the result in assay [3], in assay [4], in [5], in assay [6], in [8] and in [16] was inactive. Moreover, the max response is -3.88% in assay [7], -0.758% in [9] and -1.72% (inactive) in assay [10]. For the same compound, the activity change % (negative = inhibition) in [11] was -1.14% (inactive).

In the case of `Nc1cc([N+](=O)[O-])ccc1C(=O)O`, the max response in assay [1] was -33% and 11%; in [7], 8.72% and -23.6%; in assay [9] it was -12.5% and -8.81%; in [10], 19.8% (inactive) and -9.41% (inactive). For the same compound, the Potency result in assay [2], in assay [12] and in assay [17] was “inactive” in each case. Also, the result in assay [3], in assay [4], in [5], in [6], in [8] and in [16] was inactive. Also, in assay [11], the activity change % (negative = inhibition) is 7.18% (inactive) and -9.31% (inactive). In assay [13], the activation is -3.96% (inactive) and 3.5% (inactive).
